Source: PubChem BioAssay AID651995 (Sanford-Burnham Center for Chemical Genomics, 2013)
Among all 2,500 compounds or so, about 480 (19%) were called active.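 The calls were made as follows: active = mean inhibition above about 25% (limit read from the data); inactive = the rest.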 These entries were drawn from the full list.

Assay: inhibitors of Wnt3a-driven luciferase in Wnt-LIGHT cells – cell-based, luminescence, single concentration, counter-screen for Gli-SUFU antagonist project, confirmation (AID 651995)
Settings: Wnt3a-driven luciferase reporter, at 6.25 µM, hits give high values
For Cc1ccsc1C(=O)OCC(=O)c1cc(C)n(CC2CCCO2)c1C (stereo unspecified), the inhibition was 104% (active). With COc1ccccc1C1C2=C(COC2=O)Nc2cc3c(cc21)OCO3 (stereo unspecified) the inhibition was -30.9% (inactive). For C/C(=N\NC(=O)Cc1ccc(Cl)cc1)c1ccccn1, the inhibition was 48.9% (active). With CCCCNc1nc2c(c(=O)n(C)c(=O)n2C)n1Cc1cccc(OC)c1 the inhibition was 36.1% (active). For COC(=O)c1ccc(CSc2nnc(N)s2)o1, the inhibition was -4.51% (inactive). For CN(C)CCSc1nc(N)c2c3c(sc2n1)COC(C)(C)C3, the inhibition was -37.2% (inactive). For O=C(C[C@H]1C/C=C\C[C@@H](NC(=O)OCC2c3ccccc3-c3ccccc32)C(=O)O[C@@H](c2ccccc2)CNC1=O)N[C@H](CO)Cc1ccccc1, the inhibition was -44.6% (inactive). With Cc1ccc(C(=O)C[n+]2cc(-c3ccccc3)n3c2CCCCC3)cc1 the inhibition was -0.91% (inactive). With CCOc1ccc(-n2c(O)c(/C=N/Nc3nc(C)cc(C)n3)c3ccccc3c2=O)cc1 the inhibition was 16.1% (inactive). For COc1ccccc1/C=C/CN1CCC(CO)(Cc2ccccc2)CC1, the inhibition was 3.26% (inactive). In the case of CC(C)(C)c1ccc(Oc2ccc(N)cc2)cc1, the inhibition is reported as 106% (active). With COc1ccc(/C=N/N=C2/C(=O)Nc3ccccc32)cc1O the inhibition was -23.9% (inactive). In the case of N#CC(C#N)=CN=c1ccn(Cc2ccc(Cl)cc2Cl)cc1, the inhibition is reported as -5.79% (inactive). In the case of Cc1cc(C)c(SCCc2ccncc2)c(C)c1, the inhibition is reported as 32% (active). For CC(=O)c1c(C)[nH]c(C(=O)OCC(=O)Nc2sc3c(c2C#N)CCCC3)c1C, the inhibition was -44.3% (inactive). With COc1ccc(Cc2nnc(N/N=C/c3ccccc3O)[nH]c2=O)cc1OC the inhibition was 59.9% (active). In the case of CC1CC2=C(CC1/C=N/NC(N)=S)C(C)(C)CCC2 (stereo unspecified), the inhibition is reported as 21.2% (inactive). For COc1ccc(OC)c(Cc2cnc3nc(N)nc(N)c3c2C)c1, the inhibition was 14.4% (inactive). For O=[N+]([O-])c1ccc(N2CCN(CC(O)COc3ccccc3)CC2)cc1 (stereo unspecified), the inhibition was -30.2% (inactive). In the case of CCNC(=S)N(CCN(CC)CC)Cc1cc2cc3c(cc2[nH]c1=O)OCO3, the inhibition is reported as -0.1% (inactive). With CCCOc1ccc(Cc2c(Cl)nc(SC)nc2NC)cc1 the inhibition was 26.9% (active). With Cc1c(Cl)c([N+](=O)[O-])nn1Cc1ccc(C(=O)N/N=C\c2cc(Cl)ccc2O)o1 the inhibition was 61.7% (active). In the case of CCc1c(C)[nH]c(=S)c(C#N)c1C, the inhibition is reported as -19.5% (inactive). With CCCCC(=O)NC(c1ccc(OC)c(OC)c1)c1ccc2cccnc2c1O (stereo unspecified) the inhibition was 53.4% (active). With Cc1ccc(S(=O)(=O)N2C[C@@H]3CCCC[C@@H]3[C@@H](C)[C@H]2c2cn(Cc3ccccc3)c3ccc(F)cc23)cc1 the inhibition was 30.5% (active). With CCOC(=O)c1cnc(Nc2nc3ccccc3o2)nc1CSC(=S)N1CCCCC1 the inhibition was -97.9% (inactive). For CC(C)C(=O)Nc1nnc(SCC(=O)N2C(C)CCCC2C)s1 (stereo unspecified), the inhibition was -26.6% (inactive). With Cc1ccc(NC(=S)Nc2ccc(F)cc2)cc1 the inhibition was -8.22% (inactive). With COc1ccc2c(C)cc3nnnn3c2c1 the inhibition was -7.11% (inactive). With CC(=O)Nc1ccc(NC(=O)c2ccc3c(c2)C(=O)N(c2ccccc2C)C3=O)cc1 the inhibition was 3.62% (inactive). With Brc1c(CSc2nncc3ccccc23)nc2ccccn12 the inhibition was 1.67% (inactive). In the case of CCN(CC)CCNC(=O)c1ccc(NC(=O)c2cc(-c3ccncc3)nc3ccccc23)cc1, the inhibition is reported as -2.49% (inactive). With COc1cc(C(=O)OC2CCOC2=O)c([N+](=O)[O-])cc1OC (stereo unspecified) the inhibition was 1.38% (inactive). With NC(N)=Nc1nc(-c2ccccc2)c2cc(Cl)ccc2n1 the inhibition was -5.22% (inactive). In the case of CN1C(CC(=O)Nc2ccc(Br)cc2)c2ccccc2CC1(C)C (stereo unspecified), the inhibition is reported as -37.9% (inactive). In the case of CN(C)c1cc[n+](Cc2ccccc2)cc1, the inhibition is reported as 12.4% (inactive). For CCCOc1ccccc1C1CC(=O)Nc2cc3c(cc21)OCO3 (stereo unspecified), the inhibition was -18.6% (inactive). With C=CCC1(CC=C)CCCN1C(=O)c1cc(COc2ccc(-n3cncn3)cc2)on1 the inhibition was -17% (inactive). In the case of CCOC(=O)c1ccc(NC(=O)Cn2cnc3cc(C)c(C)cc32)cc1, the inhibition is reported as -27.9% (inactive). With CCn1c(SCc2ccccc2)nc2cc(OC)c(OC)cc2c1=O the inhibition was -22.5% (inactive). In the case of CCCC1=Nc2cc(C(=O)NCc3ccco3)ccc2Sc2ccccc21, the inhibition is reported as -23.7% (inactive). With COc1ccc(C(=O)NCc2nnc(SCCOc3ccccc3)n2C)cc1 the inhibition was -33.1% (inactive). In the case of CN(C)CCN(C(=O)C1CCCCC1)c1nc2cc3c(cc2s1)OCO3, the inhibition is reported as -21.9% (inactive). With CCOC(=O)c1cnc(-n2nc(C)cc2C)nc1NNc1cc(C)nc(-c2ccccc2)n1 the inhibition was 40.7% (active). In the case of O=C1/C(=C/c2ccc(F)cc2)SC(=S)N1NS(=O)(=O)c1ccccc1, the inhibition is reported as 12.4% (inactive). In the case of CCCc1nc(N)nc2c1C(=O)CC(C)(C)C2, the inhibition is reported as 9.89% (inactive). In the case of CNc1ccc(SC#N)cc1, the inhibition is reported as -9.54% (inactive). For CC1(C)Cc2ccccc2/C(=C/C(=O)c2ccccc2)N1, the inhibition was 9.91% (inactive). With N#Cc1ccc(C(=O)Nc2nc(-c3cccs3)c(C(=O)C(F)(F)F)s2)cc1 the inhibition was 65.1% (active). For CC1(C)CC(=O)c2c(n(S(=O)(=O)c3ccccc3)c3ccc(NS(=O)(=O)c4ccccc4)cc23)C1, the inhibition was 13.1% (inactive). In the case of Cn1c(=O)c2c(nc(NCCc3ccccc3)n2Cc2ccccc2)n(C)c1=O, the inhibition is reported as -9.98% (inactive). With O=C(c1cc(Cl)cc(Cl)c1)N1CCC(=O)N(C(COCc2ccccc2)Cc2ccccc2)CC1 (stereo unspecified) the inhibition was -8.85% (inactive). With CCOc1cccc(/C=N/NC(=S)NCCN2CCOCC2)c1O the inhibition was -21.9% (inactive). For COc1ccc(Cn2c(-c3ccc(Cl)cc3)c[n+]3ccccc23)cc1, the inhibition was -74.3% (inactive). For c1c2c(cc3sc(N4CCCCC4)nc13)OCCO2, the inhibition was 85.8% (active). For Cc1ccc(Nc2nc(N3CCOCC3)nc(N3CCOCC3)n2)cc1Cl, the inhibition was -104% (inactive). In the case of CNc1nnc(-c2ccco2)s1, the inhibition is reported as -3.08% (inactive). With CN(C)C(CNC(=O)Cc1ccc([N+](=O)[O-])cc1)c1ccccc1 (stereo unspecified) the inhibition was -27% (inactive). In the case of CCc1c(C)nc2cc(C)[nH]n2c1=O, the inhibition is reported as -9.69% (inactive). In the case of O=C1C=C(c2ccnc3cc(Cl)ccc23)C[C@@H](c2ccc3c(c2)OCO3)C1, the inhibition is reported as 27.6% (active). With CCC(Cc1ccccc1)NC(=O)C1CCCCC1 (stereo unspecified) the inhibition was -4.89% (inactive). For CC(C)c1ccc(OCC(O)CN2CCN(c3ccccn3)CC2)cc1 (stereo unspecified), the inhibition was -70.7% (inactive). With CCc1ccc(C2C(C#N)=C(N)N(N3CCOCC3)C3=C2C(=O)CC(C)(C)C3)s1 (stereo unspecified) the inhibition was -28.8% (inactive). With O=C(O)c1ccc(N/N=C/c2ccc3ncccc3c2)cc1 the inhibition was 95% (active). For CCN(CC(=O)Nc1cc(Cl)ccc1C)C(=O)CSCc1ccc(C)cc1, the inhibition was -8.43% (inactive). In the case of CCN1/C(=C/C(=S)Nc2ccccc2)Sc2ccccc21, the inhibition is reported as -77.3% (inactive). With COc1ccc(NS(=O)(=O)c2ccc(NC(C)=O)cc2)cc1OC the inhibition was 13.2% (inactive). With O=C(CN1CCN(S(=O)(=O)c2cc(Cl)ccc2Cl)CC1)c1ccc(O)c(O)c1 the inhibition was 73.7% (active). In the case of Cc1ccc(-c2nc3c(cnn3-c3ccccc3)c(=O)o2)cc1, the inhibition is reported as 4.18% (inactive). With Cc1ccc(S(=O)(=O)NC(C)C(=O)Nc2ccccc2C(=O)N2CCCC2)cc1 (stereo unspecified) the inhibition was -22.3% (inactive). In the case of O=C(Nc1cccc(S(=O)(=O)Nc2ccc(Cl)cc2)c1)c1ccc2c(c1)OCCO2, the inhibition is reported as -22.2% (inactive). With O=C(NCCOCc1ccc(Cl)cc1)c1ncn[nH]1 the inhibition was 33.3% (active). For CSc1ncccc1C(=O)Nc1nc2ccc(F)cc2s1, the inhibition was 81.3% (active). In the case of COC(=O)c1ccccc1NC(=O)C1(S(=O)(=O)c2ccc(Cl)cc2)CC1, the inhibition is reported as -1.78% (inactive). For NS(=O)(=O)c1ccc(CCNC(=O)CCCn2c(SCC(=O)N3CCCC3)nc3ccsc3c2=O)cc1, the inhibition was -9.95% (inactive). With CCN(CCO)C(=S)Nc1cc(C(=O)OC)ccc1C(=O)OC the inhibition was -4.1% (inactive). With C/C(=N\Nc1ccc(Cl)nn1)c1ccccc1O the inhibition was -26.7% (inactive). In the case of COc1ccccc1CNC(=O)C1CCN(c2nc3ccccc3o2)CC1, the inhibition is reported as -23.3% (inactive). In the case of CCOc1ccc(-n2c(O)c(/C=N/c3ccnn3Cc3ccncc3)c3ccccc3c2=O)cc1, the inhibition is reported as -8.8% (inactive). For CC(C)(CNC(=O)c1ccc(Cl)c(S(=O)(=O)N2CCc3ccccc3C2)c1)N1CCOCC1, the inhibition was -21.4% (inactive). For Cc1ccc(S(=O)(=O)N(Cc2cc3ccccc3[nH]c2=O)CC2CCCO2)cc1 (stereo unspecified), the inhibition was 1.8% (inactive). For COc1ccccc1N1CCN(Cc2cc(OC)c3c(c2)OCO3)CC1, the inhibition was -25% (inactive). With O=C(Cn1cc(C(=O)C2CC2)c2ccccc21)Nc1ccccc1Cl the inhibition was 26.6% (active). With CC(=O)Nc1cccc(OCC(=O)/C=C2\N(C)c3ccccc3C2(C)C)c1 the inhibition was -13.7% (inactive). For O=C(NC1CCN(C(=S)Nc2ccc(Cl)cc2)CC1)C1CCCCC1, the inhibition was -1.08% (inactive). For COc1ccc(OC)c(/C=N/NC(=O)c2ccc[n+](CC(=O)c3ccccc3)c2)c1, the inhibition was 2.64% (inactive). In the case of CC(=O)/C(=N\Nc1ccc(Cl)cc1Cl)Sc1cccc2cccnc12, the inhibition is reported as -140% (inactive). With Cc1ccc(-c2nc(CSCC(=O)NC3CCN(Cc4ccccc4)CC3)c(C)o2)cc1 the inhibition was -19.9% (inactive). For Cc1nn(C)c(Cl)c1CN1CCC(n2nccc2NC(=O)C2CCCC2)CC1, the inhibition was -36.2% (inactive). With CN(c1ccc2nc3ccccc3c(=O)n2n1)C1CCCCC1 the inhibition was 101% (active). For Cc1cc2[nH]ncc2cc1NC(=S)NC(=O)c1ccccc1, the inhibition was -34.9% (inactive).
